{"source": "ChEMBL document CHEMBL2218924", "about": "“A broad activity screen in support of a chemogenomic map for kinase signalling research and drug discovery” (Biochem J, 2013)", "key": {"[1]": {"molecular_target": "Death-associated protein kinase 1 (Homo sapiens) (UniProt P53355)", "sequence (P53355 whole entry, looked up)": "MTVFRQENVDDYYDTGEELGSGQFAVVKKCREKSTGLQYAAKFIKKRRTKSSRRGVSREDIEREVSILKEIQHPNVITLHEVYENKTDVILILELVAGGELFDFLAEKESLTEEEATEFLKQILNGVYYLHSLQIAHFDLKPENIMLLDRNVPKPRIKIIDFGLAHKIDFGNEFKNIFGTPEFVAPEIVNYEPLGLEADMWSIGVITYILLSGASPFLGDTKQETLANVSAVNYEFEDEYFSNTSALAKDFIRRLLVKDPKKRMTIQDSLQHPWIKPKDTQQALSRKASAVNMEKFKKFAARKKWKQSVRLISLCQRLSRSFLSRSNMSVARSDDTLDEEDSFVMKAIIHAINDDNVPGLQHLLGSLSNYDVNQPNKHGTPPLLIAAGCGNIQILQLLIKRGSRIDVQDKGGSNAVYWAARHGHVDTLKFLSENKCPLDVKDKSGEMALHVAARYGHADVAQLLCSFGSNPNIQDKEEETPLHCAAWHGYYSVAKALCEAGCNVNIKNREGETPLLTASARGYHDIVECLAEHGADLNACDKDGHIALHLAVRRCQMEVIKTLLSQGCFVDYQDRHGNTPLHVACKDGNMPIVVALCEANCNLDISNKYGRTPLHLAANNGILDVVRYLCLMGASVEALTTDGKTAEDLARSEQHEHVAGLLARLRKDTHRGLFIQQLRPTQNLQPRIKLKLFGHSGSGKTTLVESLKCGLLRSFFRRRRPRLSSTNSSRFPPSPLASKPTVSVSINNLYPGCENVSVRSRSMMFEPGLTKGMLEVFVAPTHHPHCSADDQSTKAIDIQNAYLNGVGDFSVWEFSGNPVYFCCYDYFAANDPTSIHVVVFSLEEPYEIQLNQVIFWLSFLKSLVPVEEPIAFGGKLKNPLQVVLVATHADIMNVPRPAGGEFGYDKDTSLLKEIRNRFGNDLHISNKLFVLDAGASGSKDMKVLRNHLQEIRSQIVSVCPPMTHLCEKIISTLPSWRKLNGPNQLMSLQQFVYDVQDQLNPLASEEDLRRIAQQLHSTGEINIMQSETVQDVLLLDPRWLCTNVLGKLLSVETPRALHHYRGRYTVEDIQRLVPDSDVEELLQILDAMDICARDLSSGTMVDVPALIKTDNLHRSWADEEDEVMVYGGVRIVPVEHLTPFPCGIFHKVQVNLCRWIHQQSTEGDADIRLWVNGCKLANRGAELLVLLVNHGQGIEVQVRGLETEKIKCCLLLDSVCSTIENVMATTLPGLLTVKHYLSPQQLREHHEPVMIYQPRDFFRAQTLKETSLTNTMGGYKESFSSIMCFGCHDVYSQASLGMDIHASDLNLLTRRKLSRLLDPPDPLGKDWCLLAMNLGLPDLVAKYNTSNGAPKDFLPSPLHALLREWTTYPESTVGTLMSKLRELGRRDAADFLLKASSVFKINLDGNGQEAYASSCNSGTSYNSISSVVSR", "conditions": "at 10 µM"}, "[2]": {"molecular_target": "Death-associated protein kinase 2 (Homo sapiens) (UniProt Q9UIK4)", "sequence (Q9UIK4 whole entry, looked up)": "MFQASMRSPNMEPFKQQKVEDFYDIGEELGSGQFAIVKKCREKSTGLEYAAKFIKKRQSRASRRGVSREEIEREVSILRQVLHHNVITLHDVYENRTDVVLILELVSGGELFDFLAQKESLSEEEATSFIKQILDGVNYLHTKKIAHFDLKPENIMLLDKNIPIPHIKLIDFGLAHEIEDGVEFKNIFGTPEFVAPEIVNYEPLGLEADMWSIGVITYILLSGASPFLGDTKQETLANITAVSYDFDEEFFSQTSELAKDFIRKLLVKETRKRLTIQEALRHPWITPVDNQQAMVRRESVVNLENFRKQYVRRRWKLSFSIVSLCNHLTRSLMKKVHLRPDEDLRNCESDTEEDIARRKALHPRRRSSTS", "conditions": "at 1 µM"}, "[3]": {"molecular_target": "Death-associated protein kinase 2 (Homo sapiens) (UniProt Q9UIK4)", "conditions": "at 10 µM"}, "[4]": {"molecular_target": "T1, Serine/threonine-protein kinase DCLK2 (Homo sapiens) (UniProt Q8N568)", "T1 sequence (whole entry)": "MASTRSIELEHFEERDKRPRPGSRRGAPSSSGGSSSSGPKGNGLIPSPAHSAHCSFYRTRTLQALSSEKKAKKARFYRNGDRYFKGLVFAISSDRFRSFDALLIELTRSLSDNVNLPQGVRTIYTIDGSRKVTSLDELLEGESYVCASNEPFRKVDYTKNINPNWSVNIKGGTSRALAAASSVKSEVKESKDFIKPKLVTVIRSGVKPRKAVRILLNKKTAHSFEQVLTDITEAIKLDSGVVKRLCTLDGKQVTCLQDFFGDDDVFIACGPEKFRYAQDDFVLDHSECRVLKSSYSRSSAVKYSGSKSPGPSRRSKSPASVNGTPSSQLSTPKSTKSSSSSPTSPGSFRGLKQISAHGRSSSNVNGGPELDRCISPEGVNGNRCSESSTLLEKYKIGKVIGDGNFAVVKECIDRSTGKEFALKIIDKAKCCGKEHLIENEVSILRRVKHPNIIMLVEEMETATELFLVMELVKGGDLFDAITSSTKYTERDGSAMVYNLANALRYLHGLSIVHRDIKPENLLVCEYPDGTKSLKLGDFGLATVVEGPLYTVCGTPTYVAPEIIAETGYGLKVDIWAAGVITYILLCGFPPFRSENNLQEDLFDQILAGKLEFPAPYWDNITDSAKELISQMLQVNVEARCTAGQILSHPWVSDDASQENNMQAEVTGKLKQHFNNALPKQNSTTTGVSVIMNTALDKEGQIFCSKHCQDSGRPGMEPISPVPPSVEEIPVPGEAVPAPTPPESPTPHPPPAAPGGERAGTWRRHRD", "conditions": "at 10 µM"}, "[5]": {"molecular_target": "T2, Myotonin-protein kinase (Homo sapiens) (UniProt Q09013)", "T2 sequence (whole entry)": "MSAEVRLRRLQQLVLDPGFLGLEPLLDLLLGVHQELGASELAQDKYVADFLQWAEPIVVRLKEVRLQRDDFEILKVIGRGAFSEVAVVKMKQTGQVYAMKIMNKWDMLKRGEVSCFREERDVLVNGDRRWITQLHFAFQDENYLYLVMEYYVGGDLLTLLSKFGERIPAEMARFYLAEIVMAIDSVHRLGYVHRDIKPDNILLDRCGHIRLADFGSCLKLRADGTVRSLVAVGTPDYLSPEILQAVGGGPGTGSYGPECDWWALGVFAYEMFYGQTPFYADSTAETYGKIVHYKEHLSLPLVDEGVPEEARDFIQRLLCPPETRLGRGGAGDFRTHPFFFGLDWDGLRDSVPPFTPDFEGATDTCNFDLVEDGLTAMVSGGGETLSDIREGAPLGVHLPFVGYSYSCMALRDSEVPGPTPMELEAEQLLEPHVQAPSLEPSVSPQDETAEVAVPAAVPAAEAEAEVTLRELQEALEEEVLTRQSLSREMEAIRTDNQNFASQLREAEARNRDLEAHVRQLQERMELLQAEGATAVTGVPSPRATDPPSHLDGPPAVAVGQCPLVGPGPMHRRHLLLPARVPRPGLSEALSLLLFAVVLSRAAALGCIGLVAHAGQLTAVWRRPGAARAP", "conditions": "at 1 µM"}, "[6]": {"molecular_target": "T2, Myotonin-protein kinase (Homo sapiens)", "conditions": "at 10 µM"}, "[7]": {"molecular_target": "T3, Serine/threonine-protein kinase 17A (Homo sapiens) (UniProt Q9UEE5)", "T3 sequence (whole entry)": "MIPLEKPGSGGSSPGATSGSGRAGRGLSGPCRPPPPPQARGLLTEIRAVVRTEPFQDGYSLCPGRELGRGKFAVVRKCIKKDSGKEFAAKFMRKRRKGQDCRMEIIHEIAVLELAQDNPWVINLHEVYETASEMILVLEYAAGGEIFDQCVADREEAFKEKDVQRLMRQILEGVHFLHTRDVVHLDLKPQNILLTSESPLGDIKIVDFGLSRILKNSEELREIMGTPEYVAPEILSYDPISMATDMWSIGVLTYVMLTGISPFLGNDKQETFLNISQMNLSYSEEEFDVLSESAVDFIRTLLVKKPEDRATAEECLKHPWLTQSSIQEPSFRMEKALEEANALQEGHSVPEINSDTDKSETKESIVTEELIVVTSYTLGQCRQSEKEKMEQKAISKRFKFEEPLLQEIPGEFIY", "conditions": "at 1 µM"}, "[8]": {"molecular_target": "T3, Serine/threonine-protein kinase 17A (Homo sapiens)", "conditions": "at 10 µM"}, "[9]": {"molecular_target": "T4, Dual specificity tyrosine-phosphorylation-regulated kinase 2 (Homo sapiens) (UniProt Q92630)", "T4 sequence (whole entry)": "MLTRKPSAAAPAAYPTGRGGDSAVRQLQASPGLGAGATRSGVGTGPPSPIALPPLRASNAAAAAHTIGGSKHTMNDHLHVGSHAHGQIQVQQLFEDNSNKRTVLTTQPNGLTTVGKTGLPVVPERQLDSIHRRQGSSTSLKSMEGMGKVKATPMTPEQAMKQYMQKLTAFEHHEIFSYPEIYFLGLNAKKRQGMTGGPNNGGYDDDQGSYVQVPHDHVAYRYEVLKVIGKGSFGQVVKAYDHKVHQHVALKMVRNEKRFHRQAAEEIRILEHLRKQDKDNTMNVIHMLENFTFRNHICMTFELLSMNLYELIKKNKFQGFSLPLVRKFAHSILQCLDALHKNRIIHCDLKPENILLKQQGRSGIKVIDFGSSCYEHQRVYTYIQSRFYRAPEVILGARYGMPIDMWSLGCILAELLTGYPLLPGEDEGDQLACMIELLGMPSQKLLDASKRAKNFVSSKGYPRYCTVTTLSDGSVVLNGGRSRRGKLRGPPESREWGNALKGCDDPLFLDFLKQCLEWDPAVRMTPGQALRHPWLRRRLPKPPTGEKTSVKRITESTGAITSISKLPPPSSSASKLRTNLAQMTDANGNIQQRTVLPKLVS", "conditions": "at 1 µM"}, "[10]": {"molecular_target": "T4, Dual specificity tyrosine-phosphorylation-regulated kinase 2 (Homo sapiens)", "conditions": "at 10 µM"}, "[11]": {"molecular_target": "T5, Ephrin type-A receptor 1 (Homo sapiens) (UniProt P21709)", "T5 sequence (whole entry)": "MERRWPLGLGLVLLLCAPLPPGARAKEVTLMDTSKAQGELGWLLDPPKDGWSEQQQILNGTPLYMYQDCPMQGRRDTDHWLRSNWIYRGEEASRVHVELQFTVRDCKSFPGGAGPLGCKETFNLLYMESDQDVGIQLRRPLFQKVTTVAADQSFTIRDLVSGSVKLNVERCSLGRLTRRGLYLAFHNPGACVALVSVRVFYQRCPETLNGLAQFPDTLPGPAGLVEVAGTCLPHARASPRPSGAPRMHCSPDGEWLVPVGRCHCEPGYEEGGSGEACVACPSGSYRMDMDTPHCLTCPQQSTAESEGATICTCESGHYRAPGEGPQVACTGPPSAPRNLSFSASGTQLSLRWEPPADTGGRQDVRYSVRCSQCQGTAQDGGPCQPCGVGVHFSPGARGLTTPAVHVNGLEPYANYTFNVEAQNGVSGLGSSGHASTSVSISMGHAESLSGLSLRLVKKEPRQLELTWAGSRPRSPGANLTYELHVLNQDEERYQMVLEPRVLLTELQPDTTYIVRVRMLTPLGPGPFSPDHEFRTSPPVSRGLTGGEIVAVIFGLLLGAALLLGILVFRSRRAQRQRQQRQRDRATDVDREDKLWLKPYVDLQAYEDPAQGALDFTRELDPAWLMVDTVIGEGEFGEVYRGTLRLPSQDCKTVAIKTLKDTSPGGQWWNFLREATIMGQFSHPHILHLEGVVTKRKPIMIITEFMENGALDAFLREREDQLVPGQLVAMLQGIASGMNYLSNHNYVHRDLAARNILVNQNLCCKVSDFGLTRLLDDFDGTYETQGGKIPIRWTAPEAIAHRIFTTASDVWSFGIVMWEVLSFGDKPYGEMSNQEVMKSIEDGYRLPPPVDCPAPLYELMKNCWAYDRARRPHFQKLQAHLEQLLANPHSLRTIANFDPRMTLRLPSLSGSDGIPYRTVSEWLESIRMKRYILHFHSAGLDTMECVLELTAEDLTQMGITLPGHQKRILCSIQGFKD", "conditions": "at 1 µM"}, "[12]": {"molecular_target": "T5, Ephrin type-A receptor 1 (Homo sapiens)", "conditions": "at 10 µM"}, "[13]": {"molecular_target": "Ephrin type-A receptor 2 (Homo sapiens) (UniProt P29317)", "sequence (P29317 whole entry)": "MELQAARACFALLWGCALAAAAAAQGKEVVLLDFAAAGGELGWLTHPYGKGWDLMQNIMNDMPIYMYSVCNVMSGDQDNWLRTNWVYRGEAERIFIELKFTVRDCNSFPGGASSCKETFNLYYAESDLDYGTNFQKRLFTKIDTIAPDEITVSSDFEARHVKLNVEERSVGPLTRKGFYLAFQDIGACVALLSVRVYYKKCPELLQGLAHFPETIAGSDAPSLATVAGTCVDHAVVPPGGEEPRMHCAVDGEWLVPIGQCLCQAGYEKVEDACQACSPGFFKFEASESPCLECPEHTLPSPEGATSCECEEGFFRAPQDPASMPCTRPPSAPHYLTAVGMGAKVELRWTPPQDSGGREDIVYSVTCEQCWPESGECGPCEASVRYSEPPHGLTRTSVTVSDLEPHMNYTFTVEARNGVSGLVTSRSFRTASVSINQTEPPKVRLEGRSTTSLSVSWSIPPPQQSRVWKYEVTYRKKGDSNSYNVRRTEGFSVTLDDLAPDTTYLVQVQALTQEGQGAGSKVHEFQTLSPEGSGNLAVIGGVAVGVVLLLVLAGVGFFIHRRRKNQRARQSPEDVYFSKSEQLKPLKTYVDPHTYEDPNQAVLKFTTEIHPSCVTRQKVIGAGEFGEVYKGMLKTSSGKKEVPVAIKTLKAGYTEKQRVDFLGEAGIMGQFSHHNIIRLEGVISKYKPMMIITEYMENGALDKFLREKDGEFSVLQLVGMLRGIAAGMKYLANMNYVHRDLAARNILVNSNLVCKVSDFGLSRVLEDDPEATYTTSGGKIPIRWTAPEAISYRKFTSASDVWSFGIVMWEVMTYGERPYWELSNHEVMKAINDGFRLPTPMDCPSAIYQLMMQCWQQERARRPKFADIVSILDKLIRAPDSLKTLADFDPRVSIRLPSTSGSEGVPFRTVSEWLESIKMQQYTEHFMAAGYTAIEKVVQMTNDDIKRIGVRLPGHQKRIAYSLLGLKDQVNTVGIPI", "conditions": "at 1 µM"}, "[14]": {"molecular_target": "Ephrin type-A receptor 2 (Homo sapiens) (UniProt P29317)", "conditions": "at 10 µM"}, "[15]": {"molecular_target": "T6, Ephrin type-A receptor 3 (Homo sapiens) (UniProt P29320)", "T6 sequence (whole entry)": "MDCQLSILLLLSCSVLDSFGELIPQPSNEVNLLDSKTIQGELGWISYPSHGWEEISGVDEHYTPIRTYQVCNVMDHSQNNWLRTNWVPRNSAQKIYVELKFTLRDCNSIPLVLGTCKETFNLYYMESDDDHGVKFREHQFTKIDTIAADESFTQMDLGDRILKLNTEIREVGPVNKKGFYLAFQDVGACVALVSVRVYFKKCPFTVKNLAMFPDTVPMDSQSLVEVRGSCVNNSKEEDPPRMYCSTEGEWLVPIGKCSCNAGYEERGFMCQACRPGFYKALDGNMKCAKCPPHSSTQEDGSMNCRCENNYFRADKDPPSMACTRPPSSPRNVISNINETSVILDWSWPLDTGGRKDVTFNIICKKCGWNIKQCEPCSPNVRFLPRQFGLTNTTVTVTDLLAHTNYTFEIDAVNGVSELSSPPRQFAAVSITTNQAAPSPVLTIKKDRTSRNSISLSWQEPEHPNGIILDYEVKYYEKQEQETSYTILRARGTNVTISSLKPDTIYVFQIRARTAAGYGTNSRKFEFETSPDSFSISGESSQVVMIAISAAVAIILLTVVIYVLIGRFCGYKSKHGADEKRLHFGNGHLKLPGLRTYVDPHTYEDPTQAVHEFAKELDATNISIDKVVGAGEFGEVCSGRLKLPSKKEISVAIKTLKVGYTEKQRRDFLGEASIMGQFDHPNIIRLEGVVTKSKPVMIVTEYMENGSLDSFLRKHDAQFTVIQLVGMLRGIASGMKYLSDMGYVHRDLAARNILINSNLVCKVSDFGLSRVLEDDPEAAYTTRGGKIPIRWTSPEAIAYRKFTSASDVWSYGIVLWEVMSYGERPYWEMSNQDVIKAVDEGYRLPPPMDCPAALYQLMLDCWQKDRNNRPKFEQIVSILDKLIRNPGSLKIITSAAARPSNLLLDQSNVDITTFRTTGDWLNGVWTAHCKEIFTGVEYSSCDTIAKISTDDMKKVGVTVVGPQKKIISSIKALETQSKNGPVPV", "conditions": "at 1 µM"}}, "data": [{"smiles": "O=c1cc(N2CCNCC2)oc2c(-c3ccccc3)cccc12", "values": [{"measurement": "residual activity", "setting": "[1]", "result": 82, "unit": "%"}, {"measurement": "residual activity", "setting": "[2]", "result": 98, "unit": "%"}, {"measurement": "residual activity", "setting": "[3]", "result": 102, "unit": "%"}, {"measurement": "residual activity", "setting": "[4]", "result": 70, "unit": "%"}, {"measurement": "residual activity", "setting": "[5]", "result": 134, "unit": "%"}, {"measurement": "residual activity", "setting": "[6]", "result": 141, "unit": "%"}, {"measurement": "residual activity", "setting": "[7]", "result": 69, "unit": "%"}, {"measurement": "residual activity", "setting": "[8]", "result": 66, "unit": "%"}, {"measurement": "residual activity", "setting": "[9]", "result": 87, "unit": "%"}, {"measurement": "residual activity", "setting": "[10]", "result": 94, "unit": "%"}, {"measurement": "residual activity", "setting": "[11]", "result": 91, "unit": "%"}, {"measurement": "residual activity", "setting": "[12]", "result": 100, "unit": "%"}, {"measurement": "residual activity", "setting": "[13]", "result": 99, "unit": "%"}, {"measurement": "residual activity", "setting": "[14]", "result": 97, "unit": "%"}, {"measurement": "residual activity", "setting": "[15]", "result": 91, "unit": "%"}]}]}
